# This is part of a sample that, as a whole, favours compounds with a hit. Of some 83,000 tested, about 20% had one in any assay.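 How to read the values: 0–100, growth inhibition (40 = 60% inhibited); 0, no net growth; -100 to 0, cell death (-40 = 40% of starting cells died; -100 = all dead).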 Unmarked numbers belong to inactive results. The source made the active and inactive calls.
# Tested on: CAKI-1 renal
# Assay: NCI-60 one-dose screen, 48 h (100 = growth as untreated, 0 = no growth, -100 = all killed)
# Details: 10 µM unless noted
# Protocol: Growth inhibition of the CAKI-1 human tumor cell line is measured as a screen for anti-cancer activity. Cells are grown in 96 well plates and exposed to the test compound for 48 hours. Compounds are tested at a single concentration, which is 10^-5 M for most compounds. The reported endpoint is percent growth (GI% or GIPRCNT), where numbers from 0 - 100% represent growth inhibition, and numbers from -100% - 0 represent cell death. For example, a value of 40 represents 60% growth inhibition. A value of 0 means no net growth occurred over the course of the experiment. A value of -40 indicates 40% of cells at the beginning of the experiment died by the end of the experiment. A value of -100 means all cells are dead at the end of the experiment.
# NCI-60 Human Tumor Cell Lines Screen was performed using the standard one-dose NCI protocol, which is described in more detail at https://dtp.cancer.gov/discovery_development/nci-60/default.htm.
# Compounds with GIPRCNT values below 10 were considered active. Activity score was based on GIPRCNT using the following formula: […]
# Score is 0 for GIPRCNT values of 100 or above, 50 for GIPRCNT values of 0, and 100 for GIPRCNT values of -100.
row,Compound,growth
1,O=C1CC(=O)N(c2ccccc2)O1,94.8%
2,Cc1ccc2c(c1)O/C(=C\c1ccc([N+](=O)[O-])o1)C2=O,36.8%
3,O=NC1CC=CCC1c1ccccc1 (stereo not given),103%
4,O=C1C[C@@H]2/C(=C(O)\C=C\c3ccccc3)C(=O)C=C[C@@H]2O1,-54% (active)
5,c1ccc(-n2nnnc2-c2cccc3ccccc23)cc1,21.8%
6,CSc1ccc2c(c1)N(CCC1CCCCN1C)c1ccccc1S2 (stereo not given),32.9%
7,CC[C@]1(O)CC2CN(CCc3c([nH]c4ccccc34)[C@@](C(=O)OC)(c3cc4c(cc3OC)N(C)[C@H]3[C@@](O)(C(=O)OC)[C@H](OC(C)=O)[C@]5(CC)C=CCN6CC[C@]43[C@@H]65)C2)C1 (stereo not given in full),26.8%
8,Nc1ccc(C2=Nc3cccc4cccc(c34)S2)cc1,75.7%
9,O=C1/C(=C/c2ccc([N+](=O)[O-])o2)Oc2ccc(Cl)cc21,3.65% (active)
10,O=C1CCCN1C1CCN(Cc2cc3ccccc3[nH]c2=O)c2ccccc21 (stereo not given),79.3%
11,Cc1nn(-c2ccccc2)c(Cl)c1C(CC(=O)c1ccc(Cl)cc1)CC(=O)c1ccc(Cl)cc1,76.4%
12,COc1ccc2c(c1)nc(N)c1c3cc(C)c(C)cc3cn21,59.2%
13,CC12CCC3C(CCC4CC(=O)/C(=C\O)CC43C)C1CCC(=O)O2 (stereo not given),105%
14,COc1cc(C(=O)/C=C/c2cccnc2Nc2ccccc2)cc(OC)c1OC,-22.6% (active)
15,O=C1c2ccccc2-c2c1nc1ccccc1[n+]2[O-],98.2%
16,COC(=O)CC1=C(C)/C(=C/c2[nH]c(-c3ccc[nH]3)cc2OC)N=C1C,8.04% (active)
17,NC(=O)c1ccccc1NC(=O)c1ccccc1Cl,98.3%
18,O=[N+]([O-])c1ccc(Oc2cccc(C(F)(F)F)c2)c([N+](=O)[O-])c1,20.2%
19,COc1ccc(C2=NN(C(=O)c3cc(OC)c(OC)c(OC)c3)C(c3ccc(C#N)cc3)C2)cc1OC (stereo not given),5.45% (active)
20,COC1CC2CCC(C)C(O)(O2)C(=O)C(=O)N2CCCCC2C(=O)OC(C(C)CC2CCC(O)C(OC)C2)CC(=O)C(C)C=C(C)C(O)C(OC)C(=O)C(C)CC(C)/C=C/C=C/C=C1C (stereo not given),49%

row,Compound,growth
1,Oc1[nH]c2ccc(Cl)cc2c1/C=c1/ccc2c(c1)N=C(c1ccc(C(F)(F)F)cc1)N=2,54.3%
2,CCOC(=O)C1C(=O)OC2CCCCC21 (stereo not given),96.1%
3,CCc1[nH]nc(-c2ccc(OC)cc2)c1-c1ccccc1OCCN(CC)CC,89%
4,Clc1ncn[nH]1,92.5%
5,Cc1nc2cc(NC(=O)CN3CCN(CCN4C(=O)c5cccc6cccc(c56)C4=O)CC3)ccc2s1,72.9%
6,Cn1cc(-c2csc(-c3cn(C)c4ncccc34)n2)c2cccnc21,83.3%
7,COc1cccc(-c2nnc(N)o2)c1,98.4%
8,CC(CCC(=O)O)(NC(=O)c1ccc([N+](=O)[O-])cc1)C(=O)O (stereo not given),108%
9,COc1ccc2[nH]cc(/C=C3/C(=O)Nc4ccc(Cl)cc43)c2c1,26.6%
10,CSc1nc2c(c(=O)n1C)C(c1ccccc1)C1=C(N2)/C(=C/c2ccccc2)CCC1 (stereo not given),20.7%
11,CCOc1cc(-c2ccc[nH]2)[nH]c1/C=C1\N=C(C)C(C(=O)OC)=C1C,-49.2% (active)
12,O=Nc1ccc(O)c(=O)cc1,-7.71% (active)
13,CC/C=C\C=C/C(=O)N/C=C/CC1Cc2cccc(O)c2C(=O)O1 (stereo not given),69.5%
14,COc1cccc2c1C(=O)c1c(O)c3c(c(O)c1C2=O)C[C@@](O)(/C(C)=N/NC(=O)c1cccc([N+](=O)[O-])c1)C[C@@H]3OC1CC(N)C(O)C(C)O1 (stereo not given in full),-47.4% (active)
15,O[C@@H]1Cc2ccc3ccccc3c2N[C@H](c2ccoc2)C1,96.6%
16,CC(=O)Nc1ccc2c(c1)Cc1c(F)c(F)c(F)c(F)c1-2,86.6%
17,O=C1/C(=C/c2ccc([N+](=O)[O-])o2)Oc2ccc(Br)cc21,74%
18,NC(N)=N/N=C(/c1ccccc1)c1ccc(Cl)cc1,-17.2% (active)
19,O=C(Nc1cccc(C(F)(F)F)c1)Nc1ccc(OCc2nnc(-c3ccc(Cl)cc3)o2)c(F)c1,80.1%
20,CCCCCCCCCCSc1ncnc2nc[nH]c12,69.4%

# — PubChem BioAssay (NCI)
